Test results taken from article PMC11006913.
Residue numbers refer to the chain shown, from its start.

Tests used:
Assay in all cases: PBM; 200 nM protein, PBS
Settings in all cases: dsDNA, one strand shown
[1] = biological target: HOXB4 (Homo sapiens, UniProt P17483 148-234)
[2] = biological target: T1, VENTX (Homo sapiens, UniProt O95231 78-163, R121Q)
T1 sequence: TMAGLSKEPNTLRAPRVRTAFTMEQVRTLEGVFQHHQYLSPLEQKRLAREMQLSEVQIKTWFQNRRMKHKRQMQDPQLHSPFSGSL

[3] = biological target: HOXA4 (Homo sapiens, UniProt Q00056 201-287, W262R)
HOXA4 (Homo sapiens, UniProt Q00056 201-287, W262R), sequence (Q00056 201-287 W262R): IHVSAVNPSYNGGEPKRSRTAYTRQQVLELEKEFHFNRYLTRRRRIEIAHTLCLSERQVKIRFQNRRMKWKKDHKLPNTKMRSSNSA

[4] = biological target: ALX4 (Homo sapiens, UniProt Q9H161 200-286)
ALX4, sequence (Q9H161 200-286): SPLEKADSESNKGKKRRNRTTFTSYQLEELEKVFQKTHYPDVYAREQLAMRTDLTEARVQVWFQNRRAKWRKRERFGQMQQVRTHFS

[5] = biological target: PRRX1 (Homo sapiens, UniProt P54821 80-166, F113S)
PRRX1 (Homo sapiens, UniProt P54821 80-166, F113S), sequence (P54821 80-166 F113S): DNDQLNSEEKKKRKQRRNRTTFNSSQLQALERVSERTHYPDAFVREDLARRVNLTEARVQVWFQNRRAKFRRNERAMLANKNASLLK

[6] = biological target: T2, VENTX (Homo sapiens, UniProt O95231 78-163, Y115F)
T2 sequence: T1 sequence with Y38F, Q44R

[7] = biological target: HOXB6 (Homo sapiens, UniProt P17509 132-218, K202E)
HOXB6 (Homo sapiens, UniProt P17509 132-218, K202E), sequence (P17509 132-218 K202E): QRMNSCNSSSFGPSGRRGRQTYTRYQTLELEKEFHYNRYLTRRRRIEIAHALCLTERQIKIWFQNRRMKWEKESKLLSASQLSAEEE

[8] = biological target: HOXA2 (Homo sapiens, UniProt O43364 129-215, R185T)
HOXA2 (Homo sapiens, UniProt O43364 129-215, R185T), sequence (O43364 129-215 R185T): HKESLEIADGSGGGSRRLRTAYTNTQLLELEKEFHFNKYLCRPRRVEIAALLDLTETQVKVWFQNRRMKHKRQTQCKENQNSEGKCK

[9] = biological target: HOXA4 (Homo sapiens, UniProt Q00056 201-287, R217L)
HOXA4 (Homo sapiens, UniProt Q00056 201-287, R217L), sequence (Q00056 201-287 R217L): as the sequence (Q00056 201-287 W262R) above, with R17L, R62W counted along it

[10] = biological target: HOXB4 (Homo sapiens, UniProt P17483 148-234, V174I)
HOXB4 (Homo sapiens, UniProt P17483 148-234, V174I), sequence (P17483 148-234 V174I): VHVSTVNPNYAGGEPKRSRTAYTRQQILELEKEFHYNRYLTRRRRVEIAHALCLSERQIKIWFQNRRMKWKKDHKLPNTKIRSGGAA

[11] = biological target: T3, PAX4 (Homo sapiens, UniProt O43316 9-242, R200Q)
T3 sequence: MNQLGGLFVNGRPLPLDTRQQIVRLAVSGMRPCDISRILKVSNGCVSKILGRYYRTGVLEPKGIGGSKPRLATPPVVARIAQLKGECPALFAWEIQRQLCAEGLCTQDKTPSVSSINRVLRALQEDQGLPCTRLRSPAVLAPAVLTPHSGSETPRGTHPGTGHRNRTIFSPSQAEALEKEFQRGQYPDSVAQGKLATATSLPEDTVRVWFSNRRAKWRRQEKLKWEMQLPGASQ

[12] = biological target: HOXA2 (Homo sapiens, UniProt O43364 129-215, R185K)
HOXA2 (Homo sapiens, UniProt O43364 129-215, R185K), sequence (O43364 129-215 R185K): as the sequence (O43364 129-215 R185T) above, with T57K counted along it

[13] = biological target: HOXA4 (Homo sapiens, UniProt Q00056 201-287)
HOXA4 (Homo sapiens, UniProt Q00056 201-287), sequence (Q00056 201-287): as the sequence (Q00056 201-287 W262R) above, with R62W counted along it

[14] = biological target: MSX2 (Homo sapiens, UniProt P35548 130-214)
MSX2 (Homo sapiens, UniProt P35548 130-214), sequence (P35548 130-214): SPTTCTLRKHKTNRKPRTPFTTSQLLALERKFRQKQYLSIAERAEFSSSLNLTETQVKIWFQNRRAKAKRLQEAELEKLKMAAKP

[15] = biological target: MSX2 (Homo sapiens, UniProt P35548 130-214, F161Y)
MSX2 (Homo sapiens, UniProt P35548 130-214, F161Y), sequence (P35548 130-214 F161Y): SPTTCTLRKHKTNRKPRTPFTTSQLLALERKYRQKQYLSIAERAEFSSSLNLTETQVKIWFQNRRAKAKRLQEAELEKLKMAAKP

[16] = biological target: VAX1 (Homo sapiens, UniProt Q5SQQ9 86-172, T142I)
VAX1 (Homo sapiens, UniProt Q5SQQ9 86-172, T142I), sequence (Q5SQQ9 86-172 T142I): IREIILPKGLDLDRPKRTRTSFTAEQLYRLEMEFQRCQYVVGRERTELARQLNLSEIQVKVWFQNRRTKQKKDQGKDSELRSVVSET

[17] = biological target: HOXA4 (Homo sapiens, UniProt Q00056 201-287, W262F)
HOXA4 (Homo sapiens, UniProt Q00056 201-287, W262F), sequence (Q00056 201-287 W262F): as the sequence (Q00056 201-287 W262R) above, with R62F counted along it

[18] = biological target: PRRX1 (Homo sapiens, UniProt P54821 80-166)
PRRX1 (Homo sapiens, UniProt P54821 80-166), sequence (P54821 80-166): as the sequence (P54821 80-166 F113S) above, with S34F counted along it

[19] = biological target: VAX1 (Homo sapiens, UniProt Q5SQQ9 86-172, K157R)
VAX1 (Homo sapiens, UniProt Q5SQQ9 86-172, K157R), sequence (Q5SQQ9 86-172 K157R): as the sequence (Q5SQQ9 86-172 T142I) above, with I57T, K72R counted along it

[20] = biological target: HOXB6 (Homo sapiens, UniProt P17509 132-218)
HOXB6 (Homo sapiens, UniProt P17509 132-218), sequence (P17509 132-218): as the sequence (P17509 132-218 K202E) above, with E71K counted along it

HOXB4 (Homo sapiens, UniProt P17483 148-234), sequence (P17483 148-234): as the sequence (P17483 148-234 V174I) above, with I27V counted along it

Sequence | binding signal [1] | binding signal [2] | binding signal [3] | binding signal [4] | binding signal [5] | binding signal [6] | binding signal [7] | binding signal [8] | binding signal [9] | binding signal [10] | binding signal [11] | binding signal [12] | binding signal [13] | binding signal [14] | binding signal [15] | binding signal [16] | binding signal [17] | binding signal [18] | binding signal [19] | binding signal [20]
GTTAATTA | 13.5 upbm affinity estimate (log intensity, higher = more binding, comparable within an allelic series) | 12.5 upbm affinity estimate (log intensity, higher = more binding, comparable within an allelic series) | 11 upbm affinity estimate (log intensity, higher = more binding, comparable within an allelic series) | 14.5 upbm affinity estimate (log intensity, higher = more binding, comparable within an allelic series) | 12 upbm affinity estimate (log intensity, higher = more binding, comparable within an allelic series) | 12.3 upbm affinity estimate (log intensity, higher = more binding, comparable within an allelic series) | 10.2 upbm affinity estimate (log intensity, higher = more binding, comparable within an allelic series) | 13.9 upbm affinity estimate (log intensity, higher = more binding, comparable within an allelic series) | 13.2 upbm affinity estimate (log intensity, higher = more binding, comparable within an allelic series) | 14.3 upbm affinity estimate (log intensity, higher = more binding, comparable within an allelic series) | 12.5 upbm affinity estimate (log intensity, higher = more binding, comparable within an allelic series) | 13.8 upbm affinity estimate (log intensity, higher = more binding, comparable within an allelic series) | 14.3 upbm affinity estimate (log intensity, higher = more binding, comparable within an allelic series) | 14 upbm affinity estimate (log intensity, higher = more binding, comparable within an allelic series) | 13.6 upbm affinity estimate (log intensity, higher = more binding, comparable within an allelic series) | 13.9 upbm affinity estimate (log intensity, higher = more binding, comparable within an allelic series) | 13 upbm affinity estimate (log intensity, higher = more binding, comparable within an allelic series) | 13.6 upbm affinity estimate (log intensity, higher = more binding, comparable within an allelic series) | 13.9 upbm affinity estimate (log intensity, higher = more binding, comparable within an allelic series) | 12.5 upbm affinity estimate (log intensity, higher = more binding, comparable within an allelic series)
ATTAATGA | 13.5 upbm affinity estimate (log intensity, higher = more binding, comparable within an allelic series) | 12.2 upbm affinity estimate (log intensity, higher = more binding, comparable within an allelic series) | 10.8 upbm affinity estimate (log intensity, higher = more binding, comparable within an allelic series) | 13.8 upbm affinity estimate (log intensity, higher = more binding, comparable within an allelic series) | 11.2 upbm affinity estimate (log intensity, higher = more binding, comparable within an allelic series) | 12.1 upbm affinity estimate (log intensity, higher = more binding, comparable within an allelic series) | 10.3 upbm affinity estimate (log intensity, higher = more binding, comparable within an allelic series) | 13.3 upbm affinity estimate (log intensity, higher = more binding, comparable within an allelic series) | 12.9 upbm affinity estimate (log intensity, higher = more binding, comparable within an allelic series) | 14.1 upbm affinity estimate (log intensity, higher = more binding, comparable within an allelic series) | 12.1 upbm affinity estimate (log intensity, higher = more binding, comparable within an allelic series) | 13.7 upbm affinity estimate (log intensity, higher = more binding, comparable within an allelic series) | 14.2 upbm affinity estimate (log intensity, higher = more binding, comparable within an allelic series) | – | – | 13.4 upbm affinity estimate (log intensity, higher = more binding, comparable within an allelic series) | 12.2 upbm affinity estimate (log intensity, higher = more binding, comparable within an allelic series) | 13.3 upbm affinity estimate (log intensity, higher = more binding, comparable within an allelic series) | 13.3 upbm affinity estimate (log intensity, higher = more binding, comparable within an allelic series) | 12.3 upbm affinity estimate (log intensity, higher = more binding, comparable within an allelic series)
CGTAATTA | 13.5 upbm affinity estimate (log intensity, higher = more binding, comparable within an allelic series) | 12.2 upbm affinity estimate (log intensity, higher = more binding, comparable within an allelic series) | 10.7 upbm affinity estimate (log intensity, higher = more binding, comparable within an allelic series) | 14.2 upbm affinity estimate (log intensity, higher = more binding, comparable within an allelic series) | 11.5 upbm affinity estimate (log intensity, higher = more binding, comparable within an allelic series) | 12.3 upbm affinity estimate (log intensity, higher = more binding, comparable within an allelic series) | 10.2 upbm affinity estimate (log intensity, higher = more binding, comparable within an allelic series) | 13.9 upbm affinity estimate (log intensity, higher = more binding, comparable within an allelic series) | 12.7 upbm affinity estimate (log intensity, higher = more binding, comparable within an allelic series) | 14.3 upbm affinity estimate (log intensity, higher = more binding, comparable within an allelic series) | 12.3 upbm affinity estimate (log intensity, higher = more binding, comparable within an allelic series) | 14 upbm affinity estimate (log intensity, higher = more binding, comparable within an allelic series) | 14.2 upbm affinity estimate (log intensity, higher = more binding, comparable within an allelic series) | 14 upbm affinity estimate (log intensity, higher = more binding, comparable within an allelic series) | 13.6 upbm affinity estimate (log intensity, higher = more binding, comparable within an allelic series) | 13.6 upbm affinity estimate (log intensity, higher = more binding, comparable within an allelic series) | 12.3 upbm affinity estimate (log intensity, higher = more binding, comparable within an allelic series) | 13.5 upbm affinity estimate (log intensity, higher = more binding, comparable within an allelic series) | 13.7 upbm affinity estimate (log intensity, higher = more binding, comparable within an allelic series) | 12.4 upbm affinity estimate (log intensity, higher = more binding, comparable within an allelic series)
GCTAATTA | 13.6 upbm affinity estimate (log intensity, higher = more binding, comparable within an allelic series) | 13 upbm affinity estimate (log intensity, higher = more binding, comparable within an allelic series) | 10.8 upbm affinity estimate (log intensity, higher = more binding, comparable within an allelic series) | 14.6 upbm affinity estimate (log intensity, higher = more binding, comparable within an allelic series) | 12 upbm affinity estimate (log intensity, higher = more binding, comparable within an allelic series) | 12.8 upbm affinity estimate (log intensity, higher = more binding, comparable within an allelic series) | 10.1 upbm affinity estimate (log intensity, higher = more binding, comparable within an allelic series) | 14.2 upbm affinity estimate (log intensity, higher = more binding, comparable within an allelic series) | 13 upbm affinity estimate (log intensity, higher = more binding, comparable within an allelic series) | 14.3 upbm affinity estimate (log intensity, higher = more binding, comparable within an allelic series) | 12.9 upbm affinity estimate (log intensity, higher = more binding, comparable within an allelic series) | 14.1 upbm affinity estimate (log intensity, higher = more binding, comparable within an allelic series) | 14.3 upbm affinity estimate (log intensity, higher = more binding, comparable within an allelic series) | 14.3 upbm affinity estimate (log intensity, higher = more binding, comparable within an allelic series) | 13.8 upbm affinity estimate (log intensity, higher = more binding, comparable within an allelic series) | 14.1 upbm affinity estimate (log intensity, higher = more binding, comparable within an allelic series) | 13 upbm affinity estimate (log intensity, higher = more binding, comparable within an allelic series) | 13.7 upbm affinity estimate (log intensity, higher = more binding, comparable within an allelic series) | 14.2 upbm affinity estimate (log intensity, higher = more binding, comparable within an allelic series) | 12.5 upbm affinity estimate (log intensity, higher = more binding, comparable within an allelic series)
